The target in assay [1] is Thyrotropin receptor (Homo sapiens) (UniProt P16473). The assay can be described thus: qHTS assay to identify small molecule antagonists of the thyroid stimulating hormone receptor (TSHR) signaling pathway (AID 1259385; calls by dose curve; also: nearly all actives have a fitted effect of over 20% in size; also: potency is read from the fitted curve at half-maximal effect). An outline of the steps: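 TSHR-HEK293 cells (800/well) plated 18 h, then compounds with Ro20-1724 and TSH at 1.5 ng/mL final, 30 min at room temperature. cAMP quantified by HTRF (cAMP-d2/anti-cAMP-cryptate, 1 h); 15 concentrations in triplicate.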
Sequence of Thyrotropin receptor (Homo sapiens) (P16473 whole entry, looked up): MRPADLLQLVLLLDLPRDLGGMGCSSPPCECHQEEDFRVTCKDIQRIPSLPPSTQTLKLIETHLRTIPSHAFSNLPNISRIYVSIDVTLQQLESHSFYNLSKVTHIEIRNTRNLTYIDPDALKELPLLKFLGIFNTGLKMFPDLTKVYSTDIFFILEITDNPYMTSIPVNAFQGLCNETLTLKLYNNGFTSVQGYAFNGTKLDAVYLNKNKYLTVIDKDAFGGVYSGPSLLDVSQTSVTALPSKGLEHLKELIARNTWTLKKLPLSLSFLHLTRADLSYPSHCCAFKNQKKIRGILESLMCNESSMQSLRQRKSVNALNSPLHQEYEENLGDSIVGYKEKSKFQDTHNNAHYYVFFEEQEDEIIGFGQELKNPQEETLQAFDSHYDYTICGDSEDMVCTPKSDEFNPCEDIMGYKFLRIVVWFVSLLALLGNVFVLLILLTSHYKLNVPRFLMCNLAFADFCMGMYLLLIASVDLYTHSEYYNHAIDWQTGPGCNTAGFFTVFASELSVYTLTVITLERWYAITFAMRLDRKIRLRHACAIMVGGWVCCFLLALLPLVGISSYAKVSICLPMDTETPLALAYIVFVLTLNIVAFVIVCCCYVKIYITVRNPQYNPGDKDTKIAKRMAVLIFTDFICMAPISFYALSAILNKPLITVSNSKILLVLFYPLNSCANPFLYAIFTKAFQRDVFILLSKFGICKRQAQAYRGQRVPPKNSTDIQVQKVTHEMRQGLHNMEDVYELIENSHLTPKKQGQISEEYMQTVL
For orientation: Quantitative high-throughput screening tests each substance at several concentrations.

The nature of assay [2]: qHTS assay to identify small molecule agonists of the estrogen receptor alpha (ER-alpha) signaling pathway in the presence of an antagonist - cell viability counter screen (AID 1259386).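 Also: cells exposed to compounds for 22 h at 37 °C before the viability read; nearly all actives have a fitted effect of over 30% in size.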 Also: potency is read from the fitted curve at half-maximal effect. Put shortly: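 Cytotoxicity was measured in parallel with the ERE-luciferase agonist screen, in the same wells. The cells were VM7Luc4E2, which endogenously express ER-alpha, and treatment was with compounds plus 10.0nM ICI-182,780 for 22hr.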

Assay [3] addresses Progesterone receptor (Homo sapiens) (UniProt P06401). The assay can be described thus: qHTS assay to identify small molecule agonists of the progesterone receptor (PR) signaling pathway (AID 1346784; calls by dose curve; also: nearly all actives have a fitted effect of over 30% in size). An outline of the steps: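 Agonist mode, quantitative HTS format in a HEK 293T line expressing a UAS-controlled beta-lactamase reporter; 16 hr compound exposure at 37C in 2% charcoal-stripped FBS, then LiveBLAzer B/G FRET fluorescence.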

Assay [4] is described as follows: qHTS assay to identify small molecule antagonists of the progesterone receptor (PR) signaling pathway - cell viability counter screen (AID 1346798). Also: series mostly up to about 92 µM; nearly all actives have a fitted effect of over 50% in size. An outline of the steps:
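Same-well multiplex: after 16 hr at 37C with compound and R5020 stimulation, HEK293T cells carrying a UAS-bla reporter received LiveBLAzer substrate (2 hr RT), then CellTiter-Glo (30 min RT) for luminescent viability.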

A short description of assay [5]: qHTS assay to identify small molecule agonists of the progesterone receptor (PR) signaling pathway - cell viability counter screen (AID 1346799; calls by dose curve; also: nearly all actives have a fitted effect of over 45% in size). An outline of the steps: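 Counter screen for cytotoxicity: compound-treated PR-UAS-bla HEK293T cells (16 hr, 37C, 5% CO2) were assayed with CellTiter-Glo, luminescence measured after 30 min at room temperature.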
The nature of assay [6]: qHTS assay to identify small molecule antagonists of the TGF-beta/Smad signaling pathway - cell viability counter screen (AID 1346824). Also: nearly all actives have a fitted effect of over 50% in size. Put shortly:
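SBE-bla HEK 293T cells, incubated overnight, then compound plus 0.25 ng/mL TGF-beta1 (stock added) for 5 hr at 37 C. Viability was read in the same wells by CellTiter-Glo luminescence after 30 min at room temperature.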

A short description of assay [7]: qHTS assay to identify small molecule agonists of the TGF-beta/Smad signaling pathway - cell viability counter screen (AID 1346829). Also: nearly all actives have a fitted effect of over 45% in size. Also: potency is read from the fitted curve at half-maximal effect. An outline of the steps:
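Compound-treated SBE-bla HEK 293T cells (5 hr, 37 C) were assessed for viability with CellTiter-Glo in parallel with the reporter read.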

The nature of assay [8]: qHTS assay to identify small molecule agonists of the TGF-beta/Smad signaling pathway (AID 1346859; active = well fitted activation curve with a large enough effect in the signal ratio in the repeat runs, not every such curve was filed as active; the % refers to the signal ratio; also: series mostly up to about 77 µM). An outline of the steps:
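Smad-responsive beta-lactamase reporter cells (HEK 293T) received compounds from DMSO stocks after overnight attachment, were incubated 5 hr, then treated 2 hr with FRET substrate before dual-emission fluorescence measurement (405 nm excitation).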

For assay [9], the target named is Thyrotropin-releasing hormone receptor (Homo sapiens) (UniProt P34981). Nature of the assay: qHTS assay to identify small molecule antagonists of the thyrotropin-releasing hormone receptor (TRHR) signaling pathway (AID 1346877; active = well fitted inhibition curve with a large enough effect in the repeat runs, not every such curve was filed as active; also: series mostly up to about 51 µM). An outline of the steps: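 Antagonism is measured as suppression of the calcium response to 1 nM TRH in TRHR-HEK293 cells that have been dye-loaded for 2 h at 37 °C after overnight plating. Each compound is tested at 15 concentrations in triplicate.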
Sequence of Thyrotropin-releasing hormone receptor (Homo sapiens) (P34981 whole entry, looked up): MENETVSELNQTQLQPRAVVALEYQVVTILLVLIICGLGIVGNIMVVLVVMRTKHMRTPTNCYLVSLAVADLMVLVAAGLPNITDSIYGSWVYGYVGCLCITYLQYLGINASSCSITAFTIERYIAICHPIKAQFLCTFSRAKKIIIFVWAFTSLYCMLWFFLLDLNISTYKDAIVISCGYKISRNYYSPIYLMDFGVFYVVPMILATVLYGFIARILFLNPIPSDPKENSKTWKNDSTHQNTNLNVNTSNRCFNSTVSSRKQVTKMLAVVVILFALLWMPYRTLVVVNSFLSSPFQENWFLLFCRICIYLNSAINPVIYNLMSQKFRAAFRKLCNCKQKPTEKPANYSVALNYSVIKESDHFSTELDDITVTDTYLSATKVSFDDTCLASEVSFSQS

Assay [10] shares this target. Nature of the assay: qHTS assay to identify small molecule agonists of the thyrotropin-releasing hormone receptor (TRHR) signaling pathway (AID 1346891; calls by dose curve;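 also: HEK293 cells expressing TRHR with calcium dye readout; series mostly up to about 58 µM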). An outline of the steps: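 Agonist-mode calcium mobilisation screen: TRHR-transfected HEK293 cells cultured overnight (18 h), dye-loaded for 2 h at 37 °C, exposed to compounds, and monitored by fluorescence for 3 min.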

The nature of assay [11]: Human pregnane X receptor (PXR) small molecule agonists, qHTS cell viability counter screen (AID 1346977). Also: nearly all actives have a fitted effect of over 50% in size. Also: potency is read from the fitted curve at half-maximal effect. Put shortly: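 Measures live-cell protease fluorescence (CellTiter-Fluor) in PXR-Luc HepG2 cells treated 24hr with compounds at 37C. Cells had 5hr to attach before pin transfer of DMSO solutions.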
Assay [12] is described as follows: Caspase-3/7 induction in HepG2 cells by small molecules, qHTS assay (AID 1346978). Also: nearly all actives have a fitted effect of over 15% in size. An outline of the steps:
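Wild-type HepG2 cells, 2,000/well, settled 5 hr at 37 C and 5% CO2, then compound-treated for 17 hr; caspase-3/7 activity read by luminescent Caspase-Glo 3/7 after 30 min at room temperature.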

The nature of assay [13]: Caspase-3/7 induction in CHO-K1 cells by small molecules, qHTS cell viability counter screen (AID 1346979). Also: nearly all actives have a fitted effect of over 35% in size. Also: potency is read from the fitted curve at half-maximal effect. An outline of the steps:
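In the same wells as the caspase read, viability of compound-treated wild-type CHO-K1 cells was assessed using CellTiter-Fluor, added after 16hr at 37C and measured by fluorescence following 1hr further incubation.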

Assay [14] in a line: Caspase-3/7 induction in CHO-K1 cells by small molecules, qHTS assay (AID 1346980). Also: nearly all actives have a fitted effect of over 15% in size. Put shortly:
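Wild-type CHO-K1 cells exposed to compounds for 17hr at 37 C, 5% CO2. Caspase-3/7 activity then measured by Caspase-Glo 3/7 luminescence after 30min at room temperature.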

A short description of assay [15]: Caspase-3/7 induction in HepG2 cells by small molecules, qHTS cell viability counter screen (AID 1346981). Also: nearly all actives have a fitted effect of over 30% in size. Also: potency is read from the fitted curve at half-maximal effect. An outline of the steps: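 Cell viability is measured as a cytotoxicity counter screen alongside the Caspase-Glo 3/7 readout in identical wells. Wild-type HepG2 cells are treated with test compounds for 16 hr at 37 C before CellTiter-Fluor addition and a 1-hr incubation.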

Assay [16] deals with Nuclear receptor subfamily 1 group I member 2 (Homo sapiens) (UniProt O75469). The assay can be described thus: Human pregnane X receptor (PXR) small molecule agonists, qHTS assay (AID 1346982). Also: nearly all actives have a fitted effect of over 35% in size. Also: potency is read from the fitted curve at half-maximal effect. An outline of the steps:
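Cells: HepG2 stably carrying PXR-Luc. Medium held 5% charcoal-stripped FBS. Compounds in DMSO added after 5 hr plating, incubated 24 hr, then luminescence quantified with ONE-Glo.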

The target of assay [17] is Nuclear receptor subfamily 1 group I member 2 (Rattus norvegicus) (UniProt Q9R1A7). The assay can be described thus: Rat pregnane X receptor (rPXR) activation by small molecules, qHTS assay (AID 1346983). Also: nearly all actives have a fitted effect of over 20% in size. The following applies: rPXR luciferase reporter cells, One-Glo luminescence, 24 h; max activation: active compounds read high. Put shortly: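 Cell-based rPXR activation assay: rPXR cells, 2,000 per well, rested 5hr at 37 C, then exposed to compounds in DMSO for 24 hr at 37 C. Luciferase activity read by One-Glo luminescence after 30 min at room temperature.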
Sequence of Nuclear receptor subfamily 1 group I member 2 (Rattus norvegicus) (Q9R1A7 whole entry, looked up): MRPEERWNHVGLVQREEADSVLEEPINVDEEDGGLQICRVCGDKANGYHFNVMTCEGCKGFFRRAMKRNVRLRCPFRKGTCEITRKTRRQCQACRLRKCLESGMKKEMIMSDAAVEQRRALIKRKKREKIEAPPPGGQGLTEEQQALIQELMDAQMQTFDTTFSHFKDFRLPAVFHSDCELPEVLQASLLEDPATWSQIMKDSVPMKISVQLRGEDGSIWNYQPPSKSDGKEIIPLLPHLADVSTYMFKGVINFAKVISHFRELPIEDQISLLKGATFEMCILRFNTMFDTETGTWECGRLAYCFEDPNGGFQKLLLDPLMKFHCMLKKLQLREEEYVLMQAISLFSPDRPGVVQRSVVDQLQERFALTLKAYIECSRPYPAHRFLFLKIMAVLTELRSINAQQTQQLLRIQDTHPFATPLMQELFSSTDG

Assay [18] deals with Nuclear receptor subfamily 1 group I member 2 (Homo sapiens) (UniProt O75469). Nature of the assay: CYP3A4 induction through human pregnane X receptor (PXR) by small molecules, qHTS assay (AID 1346984). Also: nearly all actives have a fitted effect of over 40% in size. Also: potency is read from the fitted curve at half-maximal effect. Put shortly:
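Quantitative HTS in DPX-2 cells, i.e. HepG2 transfected with PXR response element and CYP3A4-promoter luciferase. Compounds in DMSO incubated 24hr at 37C; then P450-Glo CYP3A4 substrate, 3uM final, 3hr; One-Glo luminescence.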

For assay [19] the target is unchanged. Nature of the assay: Human pregnane X receptor (PXR) activation by small molecules, qHTS assay (AID 1346985). Also: nearly all actives have a fitted effect of over 40% in size. An outline of the steps:
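DPX-2 cells (HepG2 co-transfected with a PXR response element and a CYP3A4-promoter luciferase construct) were seeded at 2,000 per well, rested 5 hr at 37C, then exposed to DMSO-dissolved compounds for 24 hr. Activation was read as luciferase luminescence.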

The target of assay [20] is Progesterone receptor (Homo sapiens) (UniProt P06401). The assay can be described thus: qHTS assay to identify small molecule antagonists of the progesterone receptor (PR) signaling pathway (AID 1346795; active = well fitted inhibition curve with a large enough effect in the signal ratio in the repeat runs, not every such curve was filed as active; the % refers to the signal ratio). An outline of the steps: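 HEK293T PR-UAS-bla reporter cells in charcoal-stripped serum (2%) received compound after a 6 hr settling period, followed by R5020 agonist at 1 nM final; 16 hr incubation preceded the FRET substrate step and fluorescence measurement.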
Sequence of Progesterone receptor (Homo sapiens) (P06401 whole entry, looked up): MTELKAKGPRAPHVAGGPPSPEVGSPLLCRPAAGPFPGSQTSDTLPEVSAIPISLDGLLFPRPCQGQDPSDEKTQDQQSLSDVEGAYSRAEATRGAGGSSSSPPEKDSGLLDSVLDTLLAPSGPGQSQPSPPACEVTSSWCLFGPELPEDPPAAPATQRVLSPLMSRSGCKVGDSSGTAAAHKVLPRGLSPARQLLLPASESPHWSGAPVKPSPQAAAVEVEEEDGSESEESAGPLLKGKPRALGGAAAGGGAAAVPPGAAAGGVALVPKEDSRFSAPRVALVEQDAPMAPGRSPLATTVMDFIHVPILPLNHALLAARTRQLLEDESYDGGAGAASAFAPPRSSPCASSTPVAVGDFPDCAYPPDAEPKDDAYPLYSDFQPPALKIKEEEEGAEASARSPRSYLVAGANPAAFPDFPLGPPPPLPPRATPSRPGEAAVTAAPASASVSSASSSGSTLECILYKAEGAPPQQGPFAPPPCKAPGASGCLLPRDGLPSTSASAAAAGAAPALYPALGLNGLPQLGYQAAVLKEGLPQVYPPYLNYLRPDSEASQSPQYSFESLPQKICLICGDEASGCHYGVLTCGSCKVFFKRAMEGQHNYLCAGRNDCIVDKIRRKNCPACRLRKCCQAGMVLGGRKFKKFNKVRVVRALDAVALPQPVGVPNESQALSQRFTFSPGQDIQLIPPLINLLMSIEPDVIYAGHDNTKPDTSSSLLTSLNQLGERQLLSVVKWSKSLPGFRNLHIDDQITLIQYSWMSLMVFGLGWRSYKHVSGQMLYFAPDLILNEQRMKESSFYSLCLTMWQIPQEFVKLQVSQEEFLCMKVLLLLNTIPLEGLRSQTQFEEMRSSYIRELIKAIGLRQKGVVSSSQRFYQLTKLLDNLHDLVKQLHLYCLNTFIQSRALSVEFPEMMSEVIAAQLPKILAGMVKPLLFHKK

Values joined by “and” are separate entries in the source; they are usually repeats but may differ in a detail not shown here. Equal values may be shown once. Values without a mark were called inactive. Records with an inconclusive call do not appear. Active and inactive are the calls of the source. Unless noted, calls follow the shape of the dose curve; as a rule, active = well fitted curve in the direction sought with a large enough effect in the repeat runs; inconclusive = weak or mixed curves; inactive = no such curve, though single readings can be large; an effect the other way counts as inactive or inconclusive.
% is scaled to controls: 0 for no effect and ±100 for the full control effect.

Sequence of Nuclear receptor subfamily 1 group I member 2 (Homo sapiens) (O75469 whole entry, looked up): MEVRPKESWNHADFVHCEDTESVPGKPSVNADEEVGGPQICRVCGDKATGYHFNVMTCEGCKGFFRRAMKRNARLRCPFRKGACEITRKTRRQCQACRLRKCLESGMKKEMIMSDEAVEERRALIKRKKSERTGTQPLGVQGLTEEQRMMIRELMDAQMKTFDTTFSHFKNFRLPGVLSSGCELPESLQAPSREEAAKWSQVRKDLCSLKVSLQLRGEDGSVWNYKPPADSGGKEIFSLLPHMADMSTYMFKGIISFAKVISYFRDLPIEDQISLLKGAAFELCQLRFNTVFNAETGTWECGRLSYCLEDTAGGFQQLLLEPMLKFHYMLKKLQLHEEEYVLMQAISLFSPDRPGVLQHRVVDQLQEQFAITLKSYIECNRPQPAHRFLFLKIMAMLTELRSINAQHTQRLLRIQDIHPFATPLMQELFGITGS

In the case of `CCCN(CC1CC1)c1c([N+](=O)[O-])cc(C(F)(F)F)cc1[N+](=O)[O-]`, the Potency entry in [1], in assay [2], in assay [3], in assay [4], in assay [5] and in assay [6] was “inactive” each time. Moreover, the Potency result in assay [7], in assay [9], in assay [10], in [11], in assay [12] and in assay [13] was “inactive” in each case. The Potency entry in assay [14] and in assay [15] was “inactive” throughout. In addition, the call in [8] was inactive.
For the compound `Clc1ccc(C(OCCN2CCCCC2)c2ccccc2)cc1` (centres undefined), the Potency entry in [1], in assay [2], in assay [3], in assay [4], in assay [5] and in [6] was “inactive” in each case. Besides, the Potency entry in [7], in [9], in assay [10], in assay [12], in [13] and in [14] was “inactive” each time. Moreover, the Potency result in [15], in [16] and in assay [19] was “inactive” each time. Besides, the max activation in assay [17] was -3.11%. For the same compound, the Potency in assay [18] was 12.6 µM (active).
Regarding `CC(C)O.CC(C)O.OCCN(CCO)CCO.OCCN(CCO)CCO.[Ti]`, the Potency entry in assay [1], in assay [2], in assay [3], in assay [20], in assay [5] and in assay [6] was “inactive” throughout. In addition, the Potency entry in [7], in [11], in [12], in [13], in assay [14] and in assay [15] was “inactive” in each case. Further, the Potency result in [16] is “inactive”. Further, the call in assay [8] was inactive.
`CN1[C@@H]2CC[C@H]1CC(OC(=O)c1cc(Cl)cc(Cl)c1)C2` (some centres undefined): in assay [1], the Potency is 26.6 µM (active). Further, the Potency result in assay [2], in assay [3], in [20], in assay [6], in assay [7] and in [9] was “inactive” throughout. Further, the Potency result in [10], in assay [12], in assay [13], in [14] and in assay [15] was “inactive” each time. Also, in assay [8], the outcome was inactive.
For the compound `C(=NC1CCCCC1)=NC1CCCCC1`, the Potency entry in assay [1], in assay [2], in assay [3], in assay [20], in [6] and in assay [9] was “inactive” in each case. In addition, the Potency entry in [12] and in assay [14] was “inactive” in each case. For the same compound, the Potency is 49.3 µM (active) in [7]; 13.8 µM (active) in assay [13]; 61.5 µM (active) and 54.5 µM (active) in [16].
`CCOc1ccc(C(C)(C)COCc2cccc(Oc3ccccc3)c2)cc1`: the Potency entry in assay [1], in assay [2], in assay [3], in [20], in assay [6] and in [7] was “inactive” throughout. For the same compound, the Potency result in [10], in assay [11], in [12], in assay [13], in [14] and in [15] was “inactive” throughout. Moreover, the result in [8] was inactive.
`O=[N+]([O-])c1ccc(F)c([N+](=O)[O-])c1`: the Potency entry in assay [1], in assay [3], in [20], in [7], in assay [9] and in assay [10] was “inactive” each time. Also, the Potency result in assay [12], in assay [14], in assay [16], in [18] and in assay [19] was “inactive” each time. Moreover, the Potency in assay [2] is 30.9 µM (active); in [11], 27.6 µM (active); in [13], 24.6 µM (active); in [15] it was 27.6 µM (active). The max activation in [17] is -9.38%.

For the origin of these results see PubChem BioAssay (Tox21).
